Pol iota inh: qHTS for Inhibitors of Polymerase Iota. DNA polymerase iota (Homo sapiens), Q9UNA4. Pol iota fluorescent replication assay, 10 min. Potency, µM (series often up to 115 µM), for inactives: at the highest dose activity, negative = inhibition, hits mostly inhibitors. 390,000 compounds, 1% hits. AID 588590, 2011
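Pol iota at 10 nM preincubated 15 min with compounds at room temperature; reaction started with fluorescent substrate, 50 nM final. Fluorescence read kinetically at 0 and 10 min; buffer-only wells as negative control.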
WRN helicase inh-1: qHTS for Inhibitors of WRN Helicase; Bifunctional 3'-5' exonuclease/ATP-dependent helicase WRN (Homo sapiens), Q14191; WRN helicase unwinding, fluorescent forked duplex, kinetic; Potency, µM (top dose mostly 114 µM), without a hit: at the top dose activity change, negative = inhibition, actives largely listed as inhibitors; 360,000 compounds, 0.46% hits; note: % is set by controls: 0 for no effect and ±100 for the full control effect; nearly all actives have a fitted effect of over 55% in size
Target sequence (Q14191 whole entry, looked up): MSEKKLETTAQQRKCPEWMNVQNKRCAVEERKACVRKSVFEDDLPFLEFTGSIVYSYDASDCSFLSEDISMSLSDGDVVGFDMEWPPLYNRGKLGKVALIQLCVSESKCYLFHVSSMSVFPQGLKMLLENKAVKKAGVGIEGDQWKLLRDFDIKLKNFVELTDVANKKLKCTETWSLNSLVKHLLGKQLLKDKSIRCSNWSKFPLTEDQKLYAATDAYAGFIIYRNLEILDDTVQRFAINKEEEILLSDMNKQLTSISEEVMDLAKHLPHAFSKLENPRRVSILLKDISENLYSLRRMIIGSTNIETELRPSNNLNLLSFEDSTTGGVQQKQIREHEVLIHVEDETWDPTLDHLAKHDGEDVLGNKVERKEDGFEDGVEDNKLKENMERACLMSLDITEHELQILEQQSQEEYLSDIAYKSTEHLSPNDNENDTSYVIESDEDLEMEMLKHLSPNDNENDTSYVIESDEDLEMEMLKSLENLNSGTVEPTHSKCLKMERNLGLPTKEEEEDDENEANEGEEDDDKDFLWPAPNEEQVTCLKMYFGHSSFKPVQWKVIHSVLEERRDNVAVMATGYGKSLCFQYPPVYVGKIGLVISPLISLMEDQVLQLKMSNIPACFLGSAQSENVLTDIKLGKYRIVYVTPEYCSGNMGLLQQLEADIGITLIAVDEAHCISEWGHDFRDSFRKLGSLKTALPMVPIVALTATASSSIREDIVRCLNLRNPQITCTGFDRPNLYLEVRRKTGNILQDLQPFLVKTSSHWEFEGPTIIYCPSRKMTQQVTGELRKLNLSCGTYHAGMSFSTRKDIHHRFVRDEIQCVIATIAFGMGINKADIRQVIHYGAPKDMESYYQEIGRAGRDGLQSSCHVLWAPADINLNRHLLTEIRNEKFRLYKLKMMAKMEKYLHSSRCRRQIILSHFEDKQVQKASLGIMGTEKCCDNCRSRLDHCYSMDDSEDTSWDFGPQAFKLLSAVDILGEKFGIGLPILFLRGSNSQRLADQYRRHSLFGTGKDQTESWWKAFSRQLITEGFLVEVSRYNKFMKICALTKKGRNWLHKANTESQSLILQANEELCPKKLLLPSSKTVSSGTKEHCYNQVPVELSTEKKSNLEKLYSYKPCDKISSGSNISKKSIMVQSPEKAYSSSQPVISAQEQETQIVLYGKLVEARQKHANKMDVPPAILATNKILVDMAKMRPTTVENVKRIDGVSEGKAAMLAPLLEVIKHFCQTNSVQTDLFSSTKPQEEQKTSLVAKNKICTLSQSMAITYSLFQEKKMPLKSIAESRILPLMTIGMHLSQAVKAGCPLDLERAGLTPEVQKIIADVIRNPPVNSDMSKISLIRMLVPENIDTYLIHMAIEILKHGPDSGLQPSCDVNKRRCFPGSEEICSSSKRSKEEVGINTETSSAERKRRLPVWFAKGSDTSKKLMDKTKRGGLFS
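WRN at 20 nM final was preincubated with compound for 15 min at room temperature; reaction started with 100 nM forked duplex oligonucleotide carrying fluorophore and quencher plus 2 mM ATP (final). Unwinding followed kinetically by red fluorescence (ex 525/em 598 nm).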
Pol beta inh: qHTS Assay for Inhibitors of DNA Polymerase Beta; P06746; Pol beta primer extension/strand displacement, fluorescence kinetic; Potency, µM (highest dose often 114 µM), inactives show top-dose activity change, negative = inhibition, most hits filed as inhibitors; 340,000 compounds, 1.3% hits; note: % is set by controls: 0 for no effect and ±100 for the full control effect
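10 nM enzyme + cpd, 15 min RT; start with substrate 50 nM final; read 0 min and after 10 min RT. Corrected, normalized data; 4-parameter Hill curve fit.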
FEN1 inh-1: qHTS Assay for the Inhibitors of Human Flap endonuclease 1 (FEN1). Recombinant FEN1 flap cleavage, fluorescence, 15 min. Potency, µM (series often up to 114 µM), for inactives: at the top dose activity change, negative = inhibition, actives largely listed as inhibitors. 390,000 compounds, 0.35% hits. AID 588795, 2011; note: % is set by controls: 0 for no effect and ±100 for the full control effect; nearly all actives have a fitted effect of over 65% in size
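With each library titrated from low to high concentration, compounds met 10 nM FEN1 for 15 min at room temperature before 50 nM substrate was added; readings at 0 and 15 min fed four-parameter Hill curve fits.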
Pol kappa inh-1: qHTS for Inhibitors of Polymerase Kappa; Potency, µM (highest dose often 107 µM), without a hit: top-dose activity, negative = inhibition, actives largely listed as inhibitors; purified Pol kappa, fluorescent DNA synthesis assay, 10 min; 400,000 compounds, 0.53% hits; note: % is set by controls: 0 for no effect and ±100 for the full control effect
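50 nM final substrate added after 15 min RT preincubation of 10 nM Pol kappa with compound; fluorescence read at 0 and 10 min.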
Pol eta inh-1: qHTS for Inhibitors of Polymerase Eta. Potency, µM (titrated, usually from 114 µM), inactives show at the highest dose activity change, negative = inhibition, actives largely listed as inhibitors. AID 588591, 2011. recombinant Pol eta, fluorescent DNA replication assay. DNA polymerase eta (Homo sapiens), Q9Y253. 390,000 compounds, 1.2% hits; note: % is set by controls: 0 for no effect and ±100 for the full control effect
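Fluorescent replication assay: 50 nM final substrate added after a 15 min room-temperature compound preincubation with 10 nM enzyme. Signal taken at 0 min and again at 10 min.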
Pol kappa inh-2: qHTS for Inhibitors of Polymerase Kappa: Confirmatory Assay for Cherry-picked Compounds; shares compounds with Pol eta inh-1; purified Pol-kappa, fluorescent strand-displacement substrate; Potency, µM, most hits filed as inhibitors; 920 compounds, 76% hits
Pol eta inh-2: qHTS for Inhibitors of Polymerase Eta: Confirmatory Assay for Cherry-picked Compounds. 2,600 compounds, 64% hits. Potency, µM, actives largely listed as inhibitors. shares compounds with Pol eta inh-1. Pol eta primer extension, TAMRA/BHQ fluorescence, 10 min
FEN1 inh-2: qHTS Assay for the Inhibitors of FEN1: Confirmatory Assay for Cherry-picked Compounds | shares compounds with FEN1 inh-1 | FEN1 flap cleavage, TAMRA/BHQ2 fluorogenic DNA substrate | Potency, µM, usual class: inhibitors | 880 compounds, 79% hits | AID 720498, 2013; note: nearly all actives have a fitted effect of over 60% in size
WRN helicase inh-2: qHTS for Inhibitors of WRN Helicase: Confirmatory Assay for Cherry-picked Compounds; shares compounds with WRN helicase inh-1; WRN helicase DNA unwinding, fluorescence kinetic; Potency, µM (series often up to 57.1 µM), for the others: at the top dose activity, negative = inhibition, most hits filed as inhibitors; 610 compounds, 63% hits; AID 720497, 2013; note: nearly all actives have a fitted effect of over 65% in size
TO DNA binding: qHTS for Inhibitors of WRN Helicase: Thiazole Orange DNA Binding Counterscreen. thiazole orange DNA binding displacement, fluorescence. 610 compounds, 10% hits. shares compounds with WRN helicase inh-1. Potency, µM (top dose mostly 57.1 µM), inactives show at the top dose activity change, negative = inhibition, hits mostly inhibitors. AID 720499, 2013;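 note: drop in dye fluorescence marks compound binding to DNA; % is set by controls: 0 for no effect and ±100 for the full control effect; nearly all actives have a fitted effect of over 60% in size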
BLM counter: qHTS for Inhibitors of WRN Helicase: BLM Helicase Counterscreen for WRN Inhibitors; shares compounds with WRN helicase inh-1; Recombinant BLM helicase DNA unwinding, red fluorescence; Potency, µM (series often up to 57.1 µM), for the others: at the top dose activity change, negative = inhibition, most hits filed as inhibitors; 610 compounds, 60% hits; AID 720503, 2013; note: nearly all actives have a fitted effect of over 60% in size
An asterisk follows results filed as active; ? = inconclusive; . = no result shown; [ ] = another dose, or the depositor's remark. A selection: hits, their analogues and other compounds. The true share with any hit is near 2.4%. Calls come from the whole dose curve; as a rule, active = well fitted curve in the direction sought with a large enough effect; inconclusive = small, poorly fitted or top-dose-only effect, or another doubt; inactive = no such curve, though single readings can be large; an effect the other way counts as inactive or inconclusive. Potency is the fitted concentration of half-maximal effect.

SMILES | Pol iota inh | WRN helicase inh-1 | Pol beta inh | FEN1 inh-1 | Pol kappa inh-1 | Pol eta inh-1 | Pol eta inh-2 | FEN1 inh-2 | WRN helicase inh-2 | TO DNA binding | BLM counter | others
CCN(CC)c1ccc(/C=C2\C(=O)NC(=O)N(Cc3ccco3)C2=O)cc1 | 20µM* | 28µM* | ? | ? | 79µM* | 22µM* | ? | . | ? | 1% | ? | Pol kappa inh-2=34*
N#Cc1c(-c2csc(-c3no[n+]([O-])c3C#N)c2)no[n+]1[O-] | . | . | . | . | . | . | ? | . | ? | -15% | ?
O=C(Oc1ccc(N2C(=O)C3C4CCC(C4)C3C2=O)cc1)c1ccco1 (stereo not given) | 22% | -1% | 3% | 17% | -2% | -2% | . | . | . | . | .
O=C(O)CCC(CP(=O)(O)O)C(=O)O (stereo not given) | . | . | . | . | 11%[60.1 µM] | . | . | . | . | . | .
O=C1NC(=S)NC(=O)C12C(c1ccccc1)NC(=S)NC2c1ccccc1 (stereo not given) | 20µM* | -26% | 1% | 15% | -6% | 50µM* | ? | . | . | . | .
C[C@H](NC(=O)[C@@H](N)Cc1ccc(O)cc1)C(=O)N[C@@H](Cc1ccccc1)C(=O)N[C@@H](Cc1ccccc1)C(N)=O | . | . | . | . | -1%[19.4 µM] | . | . | . | . | . | .
COc1cccc(N2C(=O)NC(=O)/C(=C/c3ccc([N+](=O)[O-])s3)C2=O)c1 | ? | 35µM* | ? | 40µM* | 32µM* | 14µM* | 27* | 15* | . | . | .
CCN1CC2(OC(=O)c3ccccc3NC(C)=O)CCC(OC)[C@]34C1[C@H](CC23)[C@@]1(O)C[C@H](OC)[C@H]2CC4C1(O)[C@H]2OC (stereo not given in full) | . | . | . | . | 15%[60.1 µM] | . | . | . | . | . | .
S=C(S)N1CCCC1 | ? | 0% | -9%[57.1 µM] | -2% | 5%[60.1 µM] | -19% | . | . | . | . | .
O=C1NC(=O)N(Cc2ccco2)C(=O)/C1=C\c1cccn1CCOc1ccc(Cl)cc1 | 13µM* | 50µM* | 28µM* | -32% | 28µM* | 14µM* | ? | . | . | . | .
Cc1cc(/C=C2/C(=O)NC(=O)N(c3ccc(Br)cc3)C2=O)c(C)n1C | -18%[58.9 µM] | -10% | -29% | 2% | -12% | -11% | . | . | . | . | .
Cc1cccc(OCCn2cccc2/C=C2/C(=O)NC(=O)N(Cc3ccco3)C2=O)c1 | 8.9µM* | ? | 32µM* | -33% | 28µM* | 22µM* | 76* | . | . | . | .
CCOC(=O)N1C(C)CN(/[N+]([O-])=N/Oc2ccc([N+](=O)[O-])cc2[N+](=O)[O-])CC1C (stereo not given) | ? | . | . | -2% | 4% | . | . | . | . | . | .
CC(C)OC(=O)C(O)(c1ccc(Cl)cc1)c1ccc(Cl)cc1 | . | . | . | . | -3%[60.1 µM] | . | . | . | . | . | .
COc1ccccc1C=C1C(=O)NC(=S)NC1=O | 48% | ? | . | -1% | -14% | 13% | . | . | . | . | .
O=C1NC(=O)N(c2ccccc2)C(=O)/C1=C\c1ccc([N+](=O)[O-])s1 | ? | 28µM* | ? | 32µM* | 28µM* | 10µM* | 34* | 19* | ? | -15% | 17µM*
CCN1C(=O)C(=C2C=C(C)N(Cc3ccco3)C(C)=C2)C(=O)N(CC)C1=S | 37% | -4% | 3% | -10% | -5% | -17% | . | . | . | . | .
O=C(N/N=C/c1c(O)n(C2CCCCC2)c(=S)[nH]c1=O)c1ccccc1 | 25% | -7% | 20% | 1% | 10% | -10% | . | . | . | . | .
CC[N+](C)(CC)CCCCOc1ccc2c(c1)C(=O)c1cc(OCCCC[N+](C)(CC)CC)ccc1-2 | 14µM* | 40µM* | ? | ? | ? | ? | ? | 21* | . | . | .
COc1ccccc1N1C(=O)NC(=O)/C(=C/c2ccc3c4c(cccc24)CC3)C1=O | 2% | ? | -27%[57.1 µM] | 10% | -7% | ? | . | . | . | . | .
CCN(CC)c1ccc(/C=C2/C(=O)NC(=O)N(Cc3ccco3)C2=O)cc1 | 22µM* | 56µM* | -27% | ? | 50µM* | 10µM* | ? | . | . | . | .
N[C@@H](Cc1cc(I)c(O)c(I)c1)C(=O)O | 32µM* | ? | 31% | 7.9µM* | 50µM* | 40µM* | 30* | 60* | . | . | .
CC1=C(O)C(=O)C=C2C1=CC=C1C2(C)CCC2(C)C3CC(C)(C(=O)O)CCC3(C)CCC12C (stereo not given) | 3.5µM* | 25µM* | . | 40µM* | 32µM* | 7.9µM* | 34* | . | ? | -19% | 22µM*
